High-throughput results: PubChem BioAssay, National Center for Advancing Translational Sciences (NCATS)
ELG1 DNA repair = qHTS screen for small molecules that inhibit ELG1-dependent DNA repair in human embryonic kidney (HEK293T) cells expressing luciferase-tagged ELG1 | HEK293T ELG1-luciferase reporter, luminescence, 16 h; DNA damage induced by 5-fluorouridine | Potency, µM (highest dose often 46.1 µM), usual class: inhibitors | actives 2.3% (n = 330,000); also: nearly all actives have a fitted effect of over 55% in size
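Cells (2,000 per well) received 5-fluorouridine plus test compound or DMSO and were incubated 16 hr at 37 °C, 5% CO2. Luciferase activity was read by luminescence 30 min after ONE-Glo addition; signal suppression marked inhibition of damage-induced ELG1 function.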
ELG1 genotox = qHTS screen for small molecules that induce genotoxicity in human embryonic kidney (HEK293T) cells expressing luciferase-tagged ELG1; HEK293T ELG1-luciferase reporter, luminescence, 16 h; Potency, µM (titrated, usually from 46 µM), most hits filed as activators; actives 1.3% (n = 330,000); also: nearly all actives have a fitted effect of over 60% in size
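Luminescence read-out: rising ELG1-luciferase signal, reflecting elevated ELG1 protein under genetic stress, flags genotoxic compounds. Cells were treated for 16 hr at 37 °C before ONE-Glo detection.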
Rab9 prom act = qHTS Assay for Rab9 Promoter Activators; Huh7 Rab9 promoter-luciferase reporter, luminescence, 24 h; Potency, µM (doses to about 9.22 µM), actives largely listed as activators; actives 2.8% (n = 320,000); AID 485297, 2010; also: nearly all actives have a fitted effect of over 60% in size
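Measured in stably transfected Huh7 cells bearing a Rab9 promoter–luciferase construct: 24 h compound treatment at 37 °C, followed by luminescence detection.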
NPC1 prom act = qHTS Assay for NPC1 Promoter Activators; Huh7 NPC1 promoter luciferase reporter, 24 h; AID 485313, 2010; Potency, µM (top dose mostly 9.22 µM), most hits filed as activators; actives 2.4% (n = 320,000); also: nearly all actives have a fitted effect of over 60% in size
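Readout is luciferase luminescence, reflecting NPC1 promoter activation in stably transfected Huh7 cells after 24 h compound exposure at 37 °C in reduced-serum medium with 10% FBS.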
SMN2 splice up = qHTS Assay for Enhancers of SMN2 Splice Variant Expression; HEK293 SMN2-luciferase splicing reporter, luminescence, 30-36 h; AID 1458, 2008; actives 2.8% (n = 210,000); Potency, µM (doses to about 46.1 µM), usual class: activators; also: nearly all actives have a fitted effect of over 55% in size
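HEK293 cells carry an SMN2 […]–luciferase reporter in which exon 7 inclusion puts luciferase in frame. Cells were plated 10-12 h before compound addition, then incubated 30-36 h at 37C. ONE-Glo luminescence was read; sodium butyrate at 4.5 mM final served as control.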
FLuc counter = qHTS profiling assay for firefly luciferase inhibitor/activator using purifed enzyme and Km concentrations of substrates (counterscreen for miR-21 project); purified FLuc, Km substrates, luminescence inhibition; Potency, µM (top dose mostly 57.5 µM), actives largely listed as inhibitors; actives 6.9% (n = 360,000); also: nearly all actives have a fitted effect of over 55% in size
Target sequence (P08659 whole entry, looked up): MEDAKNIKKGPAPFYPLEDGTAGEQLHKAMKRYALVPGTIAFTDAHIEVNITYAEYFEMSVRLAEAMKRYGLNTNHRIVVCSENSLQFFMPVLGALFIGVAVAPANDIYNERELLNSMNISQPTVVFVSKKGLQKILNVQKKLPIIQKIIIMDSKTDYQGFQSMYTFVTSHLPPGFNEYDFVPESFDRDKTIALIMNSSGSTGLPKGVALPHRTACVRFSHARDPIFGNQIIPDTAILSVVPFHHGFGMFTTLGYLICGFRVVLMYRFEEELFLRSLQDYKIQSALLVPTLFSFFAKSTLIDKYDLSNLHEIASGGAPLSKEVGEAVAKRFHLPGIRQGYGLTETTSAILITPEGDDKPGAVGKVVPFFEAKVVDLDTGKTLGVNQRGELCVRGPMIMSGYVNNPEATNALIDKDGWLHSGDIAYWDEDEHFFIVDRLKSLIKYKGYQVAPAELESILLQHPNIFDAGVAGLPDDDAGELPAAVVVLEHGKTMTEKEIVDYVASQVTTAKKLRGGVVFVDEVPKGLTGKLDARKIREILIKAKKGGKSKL
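Purified P. pyralis luciferase (10nM final) with 10uM D-luciferin and 10uM ATP (Km levels) in 50mM Tris acetate pH 7.5, 10mM Mg acetate, 0.01% Tween-20, 0.05% BSA; qHTS 6-point titration, ~60 µM downward; luminescence read.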
Hits are given with their value; [ ] = another dose, or the depositor's remark. Shown are actives, neighbours in structure and some others; about 9.2% of the full set was active somewhere. Calls follow the shape of the dose curve; as a rule, active = well fitted curve in the direction sought with a large enough effect; inconclusive = small, poorly fitted or top-dose-only effect, or another doubt; inactive = no such curve, though single readings can be large; an effect the other way counts as inactive or inconclusive.

`CCc1nn(CC(=O)Nc2c(C)cccc2C)c(=O)c2cc3sccc3n12` gave SMN2 splice up inactive and FLuc counter inactive.
Screening CCN(CC)c1ccc(C(=O)NNC(=O)CN2C(=O)NC(C)(c3ccccc3)C2=O)cc1 (stereo not given) returned ELG1 DNA repair inconclusive, ELG1 genotox inactive, Rab9 prom act inactive, NPC1 prom act inactive and FLuc counter 5.4µM.
Screening COc1ccc(S(=O)(=O)N(C)CC(=O)NCCN2CCOCC2)cc1C returned ELG1 DNA repair inactive, ELG1 genotox inactive, Rab9 prom act inactive, NPC1 prom act inactive and FLuc counter inactive.
For O=C(Cc1cn2ccsc2n1)OCc1ccccc1 the results were ELG1 DNA repair inconclusive, ELG1 genotox inconclusive, Rab9 prom act inactive, NPC1 prom act inactive, SMN2 splice up inactive and FLuc counter inactive.
For COc1cccc(/C=N/Nc2ccc([N+](=O)[O-])cc2)c1O the results were ELG1 DNA repair inconclusive, ELG1 genotox inconclusive, Rab9 prom act inactive, NPC1 prom act inconclusive and FLuc counter 2.39µM.
Nc1ccc(-c2nc3ncccc3o2)c(O)c1 was read as ELG1 DNA repair inconclusive, ELG1 genotox inconclusive, Rab9 prom act 3.98µM, NPC1 prom act 2.82µM and FLuc counter 12µM.
For Nc1cc(C(=O)O)c(N)c2c1C(=O)c1ccccc1C2=O the results were ELG1 DNA repair inconclusive, ELG1 genotox inactive, Rab9 prom act inactive, NPC1 prom act inactive and FLuc counter 19µM.
Screening CCNc1ccc(Br)cc(C(=O)/C=C/c2c(Cl)cccc2Cl)c1=O returned ELG1 DNA repair inconclusive, ELG1 genotox inactive, Rab9 prom act inactive, NPC1 prom act inactive, SMN2 splice up inactive and FLuc counter inactive.
Cn1cnc(S(=O)(=O)NC2CCN(Cc3ccccc3)CC2)c1 was read as ELG1 DNA repair inactive, ELG1 genotox inactive, Rab9 prom act inactive, NPC1 prom act inactive and FLuc counter inactive.
CCC1CCCCN1C(=O)c1ccc2nc(Cc3ccc(OC)cc3)oc2c1 (stereo not given) was read as ELG1 DNA repair inconclusive, ELG1 genotox inconclusive, Rab9 prom act 3.55µM, NPC1 prom act inconclusive and FLuc counter 19µM.
Screening Cc1ccc(Cn2cccc(-c3nc4ccccc4s3)c2=O)cc1 returned ELG1 DNA repair inconclusive, ELG1 genotox inactive, Rab9 prom act 2.2µM, NPC1 prom act 2.8µM, SMN2 splice up 7.1µM and FLuc counter 2.1µM.
CCN(Cc1ccccc1)c1ccc(/C=C(\C#N)c2ccccn2)cc1 was read as ELG1 DNA repair inconclusive, ELG1 genotox inconclusive, Rab9 prom act 1.4µM, NPC1 prom act 3.5µM and FLuc counter 7.6µM.
`CCOC(=O)Cc1cc(=O)n(-c2nc3ccccc3s2)[nH]1` gave ELG1 DNA repair inactive, ELG1 genotox inactive, Rab9 prom act inactive, NPC1 prom act inactive, SMN2 splice up inactive and FLuc counter 24µM.
Screening O=C(c1cccc(F)c1)N1CCC2(CCCN(c3ccccn3)C2)CC1 returned SMN2 splice up inactive.
Screening Cc1ccc(NC(=O)N2CCc3ccccc32)cc1 returned ELG1 DNA repair inconclusive, ELG1 genotox inconclusive, Rab9 prom act 0.631µM, NPC1 prom act 0.708µM, SMN2 splice up 1.26µM and FLuc counter 0.536µM.
Screening O=C(c1ccccc1)c1ccc(COC(=O)c2cnccn2)cc1 returned ELG1 DNA repair inactive, ELG1 genotox inactive, Rab9 prom act inactive, NPC1 prom act inactive, SMN2 splice up inactive and FLuc counter 23.9µM.
Screening Cc1ccc2oc(-c3ccc(NC(=O)CCC(=O)O)cc3)nc2c1 returned SMN2 splice up 11µM and FLuc counter 2.4µM.
COc1cccc(/C=N/NC(=O)c2ccc(=O)[nH]n2)c1O was read as ELG1 DNA repair inactive, ELG1 genotox inactive, Rab9 prom act inactive, NPC1 prom act inactive and FLuc counter 3.38µM.
CN(CC(=O)Nc1ccc(F)c(F)c1F)C(=O)C1=NN(c2ccccc2)C(=O)CC1 was read as ELG1 DNA repair inactive, ELG1 genotox inactive, Rab9 prom act inactive, NPC1 prom act inactive and FLuc counter inactive.
`CC1=NN(c2ccccc2)C(=O)/C1=C\c1cn(-c2ccccc2)nc1C` gave ELG1 DNA repair inactive, ELG1 genotox inactive, Rab9 prom act inactive, NPC1 prom act inactive, SMN2 splice up inactive and FLuc counter inconclusive.
Screening COc1ccccc1/C=C/C(=O)N1CCOCC1 returned ELG1 DNA repair inactive, ELG1 genotox inactive, Rab9 prom act inactive, NPC1 prom act inactive, SMN2 splice up inactive and FLuc counter inactive.
CC(C)OC(=O)CC(=O)CSc1nc2c(cc1C#N)CCCCC2 was read as ELG1 DNA repair inconclusive, ELG1 genotox 15µM, Rab9 prom act inconclusive, NPC1 prom act inactive, SMN2 splice up inconclusive and FLuc counter 7.6µM.
CCN(c1ccccc1)S(=O)(=O)c1ccc(Oc2ccc(C(C)=O)cc2OC)nc1 was read as ELG1 DNA repair inconclusive, ELG1 genotox inactive, Rab9 prom act inactive, NPC1 prom act inactive and FLuc counter inactive.
CCOc1ccc(NC(=O)Cn2nnc(-c3ccc(C(N)=O)cc3)n2)cc1S(=O)(=O)N1CCCC1 was read as ELG1 DNA repair inconclusive, ELG1 genotox inactive, Rab9 prom act inactive, NPC1 prom act inactive and FLuc counter 6.75µM.
CCOC(=O)c1c(NC(=O)COC(=O)c2nc(Cl)ccc2Cl)sc(C(=O)NC)c1C was read as ELG1 DNA repair inconclusive, ELG1 genotox inactive, Rab9 prom act inactive, NPC1 prom act inactive and FLuc counter inactive.
For CCCn1c(NC(=O)c2ccc(C)cc2)nc2ccccc21 the results were ELG1 DNA repair inconclusive, ELG1 genotox inconclusive, Rab9 prom act inactive, NPC1 prom act inactive, SMN2 splice up inconclusive and FLuc counter inactive.
`C=CCn1c(C)cc(C2=NNC(=Nc3ccc(C)cc3)SC2)c1C` gave ELG1 DNA repair inconclusive, ELG1 genotox inactive, Rab9 prom act inconclusive, NPC1 prom act inconclusive, SMN2 splice up inactive and FLuc counter inconclusive.
Screening O=C(COc1ccc(N2C(=O)c3ccccc3C2=O)cc1)c1ccccc1 returned ELG1 DNA repair inactive, ELG1 genotox inactive, Rab9 prom act inactive, NPC1 prom act inactive, SMN2 splice up inactive and FLuc counter inactive.
Screening S=c1ccss1 returned SMN2 splice up inactive.
